# Screening results (PubChem BioAssay)
# Most compounds without a hit are left out; they make up all but 11% or so of the library.
# NS1 function inh = qHTS Assay for Inhibitors of Influenza NS1 Protein Function. hit rate 0.4% among 270,000. Potency, µM (series often up to 46.1 µM), for the others: at the highest dose activity, positive = more growth; calls by dose curve; note: actives are rising curves; nearly all actives have a fitted effect of over 50% in size
#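 In this qHTS, NS1 from influenza A is expressed in budding yeast, where it slows growth. Cells are switched from glucose to 2% galactose medium (pH 6.0, -URA), treated with compound, and growth recovery is read at OD600.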
# Sm TGR block = qHTS Assay for the Inhibitors of Schistosoma Mansoni Peroxiredoxins | Schistosoma mansoni thioredoxin glutathione reductase (TGR), Q962Y6 | purified TGR, DTNB reduction, TNB absorbance 405 nm | Potency, µM (top dose mostly 114 µM), inactives show top-dose activity change, negative = inhibition, usual class: inhibitors | hit rate 3% among 360,000; note: % is set by controls: 0 for no effect and ±100 for the full control effect; nearly all actives have a fitted effect of over 60% in size
#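 TGR 20 nM + NADPH 100 uM (dispensed conc.), cpd preinc 15 min RT; start with NADPH (500 uM addition) then DTNB (15 mM addition). Kinetic TNB absorbance, 405 nm filter. Four-parameter Hill fit across titration.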
# Pf growth 96h = Primary qHTS for delayed death inhibitors of the malarial parasite plastid, 96 hour incubation. P. falciparum luciferase reporter growth, 96 h. Potency, µM (titrated, usually from 28.7 µM), inactives show at the top dose activity change, negative = inhibition, usual class: inhibitors. hit rate 6.9% among 320,000; note: % is set by controls: 0 for no effect and ±100 for the full control effect
#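 Erythrocytes infected with luciferase-expressing P. falciparum were dispensed at 2% hematocrit and 0.05% parasitemia (final), then incubated with compounds 96 hours at 37 C in 5% CO2. Luminescence after detection reagent addition reported growth.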
# Pf growth 48h = Primary qHTS for delayed death inhibitors of the malarial parasite plastid, 48 hour incubation | P. falciparum luciferase growth in erythrocytes, 48 h | Potency, µM (top dose mostly 28.7 µM), for inactives: at the top dose activity change, negative = inhibition, usual class: inhibitors | hit rate 5.9% among 310,000; note: % is set by controls: 0 for no effect and ±100 for the full control effect
#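 Luminescence readout; reporter = integrated firefly luciferase in P. falciparum. RBC culture at 2% hematocrit, 0.1% parasitemia final, 37 C/5% CO2; decreased signal taken as growth inhibition.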
# AMA1-RON2 inh = qHTS for Inhibitors of AMA1-RON; Towards Development of Antimalarial Drug Lead: Primary Screen; hit rate 0.2% among 360,000; Plasmodium falciparum AMA1 (3D7) - RON2 peptide interaction; Potency, µM (top dose mostly 58.2 µM), without a hit: at the top dose activity change, negative = inhibition, most hits filed as inhibitors; AlphaScreen AMA1-biotinylated RON2 peptide binding;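 note: 0% = vehicle wells and -100% = peptide control; nearly all actives have a fitted effect of over 45% in size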
#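 AMA1 (3D7) with his tag at 25 nM final met compounds first, then biotinylated RON2 peptide at 25 nM; detection used donor plus acceptor beads, 10 µg/mL apiece, read by AlphaScreen after 30 min at room temperature.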
# Active calls of the source: *; i = inactive; ? = inconclusive; . = no result shown; ! = repeats disagree. Unless noted, calls come from the whole dose curve; as a rule, active = well fitted curve in the direction sought with a large enough effect; inconclusive = small, poorly fitted or top-dose-only effect, or another doubt; inactive = no such curve, though single readings can be large; an effect the other way counts as inactive or inconclusive. Potency is the fitted concentration of half-maximal effect.
SMILES,NS1 function inh,Sm TGR block,Pf growth 96h,Pf growth 48h,AMA1-RON2 inh
CCC(=O)NC(=S)Nc1cccc(Cl)c1N1CCCCC1,15.8%,0.0%,7.38µM*,11.7µM*,6.0%
CC(C)N(C(=O)[C@H]1CC(CC(=O)NCCN2CCOCC2)C(=O)N2CCc3c([nH]c4ccccc34)[C@]12C)C(C)C (some centres undefined),.,.,.,.,-3.4%
COc1cccc(CNC(=O)c2cc3oc4ccccc4c3n2C)c1OC,-11.6%,1.9%,9.28µM*,.,-5.4%
Cc1ccc[n+](CC(=O)Nc2cccc([N+](=O)[O-])c2)c1,-3.7%,.,i,-13.6%,4.7%
CC(NC(=O)Cn1cnnn1)C12CC3CC(CC(C3)C1)C2 (centres undefined),3.4%,-25.7%,32.9%,28.9%,17.4%
COc1cc(OC)c(C2=NOC(C(=O)Nc3c(C)nn(CC(=O)N4CCCC4)c3C)C2)cc1Cl (centres undefined),-6.2%,1.8%,5.86µM*,-6.7%,14.3%
COc1ccc(C(=O)/C(C#N)=N/Nc2ccc([N+](=O)[O-])cc2)cc1,-4.7%,.,?,13.1µM*,-4.4%
CCn1c(SCC(=O)Nc2ccc(Br)cn2)nnc1C1CC1,12.5%,?,15.3%,6.1%,0.0%
O=C(COC(=O)/C=C/c1ccco1)NCc1ccccc1Cl,.,17.8µM*,3.5%,48.8%,-12.8%
CC1Cc2ccccc2N1S(=O)(=O)c1cccc(C(=O)N2CCCCC2)c1 (centres undefined),.,5.8%,7.1%,-0.2%,-4.4%
O=C(c1ccc(-n2ccnc2)cc1)N1CCCC(CO)(Cc2cccc(Cl)c2)C1 (centres undefined),-14.0%,4.4%,15.7%,?,10.2%
COc1ccc(C(=O)/C(=C\c2sccc2C)c2nc3ccccc3o2)cc1,-10.6%,-14.8%,3.29µM*,?,.
FC(F)Oc1ccc(-c2csc(=Nc3cccnc3)n2CC2CCCO2)cc1 (centres undefined),11.2%,-23.4%,13.1µM*,?,-15.6%
Cc1ccc2c(C)c(C(=O)Nc3ccc(S(=O)(=O)Nc4onc(C)c4C)cc3)oc2c1,6.6%,-18.0%,9.28µM*,11.8%,-16.6%
CCn1cc(C(=O)O)c(=O)c2cc(F)c(N3CCNCC3)cc21,-4.2%,-21.6%,1.61µM*,?,.
CCOC(=O)c1cc2c(=O)[nH]ccc2nc1C,13.3%,-2.4%,0.7%,5.5%,-0.8%
CCN(CC)c1ccc(/C=C(/C#N)c2nc3ccc(C)cc3[nH]2)c(OC(C)C)c1,18.3%,-1.1%,10.4µM*,?,16.9%
CCOC(=O)C1=CN(Cc2ccco2)S(=O)(=O)N(CC)C1c1ccccc1 (centres undefined),.,.,.,.,9.5%
COc1cccc(C(=O)NC(=S)Nc2ccccc2N2CCOCC2)c1,-1.6%,1.7%,?,14.8%,8.8%
CC1(C)NC(=O)N(CCOCCOc2ccc3ccccc3c2Br)C1=O,-5.5%,-20.3%,3.7µM*,.,-4.5%
Cc1ccc(NC(=O)C2(C)CCN2C(=O)Cc2ccc(C(C)(C)C)cc2)cc1C (centres undefined),.,.,.,.,-15.0%
COC(=O)c1ccc(NC(=O)N2CCN(c3nnc(C)c4c(C)n(-c5ccccc5)nc34)CC2)cc1,.,0.3%,.,.,.
Cc1ccc(C)n1-c1cc([N+](=O)[O-])ccc1-n1ccnc1,-1.2%,-1.7%,?,11.7µM*,-0.1%
CCOC(=O)C1=NNC2C(=O)N(Cc3ccccc3)C(=O)C12 (centres undefined),-3.0%,-1.9%,14.0%,-3.7%,-7.7%
CCOC(=O)C1CCN(C(=O)c2cccc(S(=O)(=O)N3c4ccccc4CC3C)c2)CC1 (centres undefined),.,-1.1%,?,?,11.3%
SMILES,NS1 function inh,Sm TGR block,Pf growth 96h,Pf growth 48h,AMA1-RON2 inh
Cc1ccc[n+](CC(=O)Nc2ccc([N+](=O)[O-])cc2)c1,-78.4%,35.5µM*,?,?,-4.3%
COc1cc2c(cc1OC)-c1c(OC)c(OC)cc3c1C(C2)N(C)CC3 (centres undefined),0.6%,?,126.4%,4.15µM*,-1.0%
COc1ccc(S(=O)(=O)NCc2cccs2)cc1,9.7%,0.0%,-14.8%,.,-5.1%
CCOc1ccc(NC(=O)COc2cccc3cccnc23)cc1S(=O)(=O)N1CCCC1,.,.,.,.,36.1%
COc1ccc(CNC(=O)CSc2n[nH]c(N)n2)cc1,13.9%,1.6%,10.9%,-11.2%,10.1%
CCOc1ccc2c(c1)/C(=C(\C(Cl)=C(Cl)Cl)[N+](=O)[O-])N2,.,5.62µM*,16.8%,3.4%,-7.5%
COc1ccc(N=C2NC(=O)/C(=C\C=C\c3ccco3)S2)cc1,1.9%,.,?,-6.1%,0.2%
COC(=O)[C@@]1(Cc2ccc(OC)cc2)[C@H]2c3cc(C(=O)N4CCCC4)n(Cc4ccc(C)o4)c3C[C@H]2CN1C(=O)c1ccccc1,?,-11.1%,2.08µM*,?,.
COc1ccc(S(=O)(=O)N2CCN(CCOc3ccccc3Cl)CC2)cc1OC,.,-22.6%,?,?,8.2%
COc1ccc(CCNC(=O)c2ccc3c(c2)sc2nc(-c4ccccc4)cn23)cc1OC,.,4.2%,.,.,.
CC1=CC(C)(C)N(C(=O)c2ccc(F)cc2)c2cc3c(cc21)OCO3,-68.0%,0.0%,-18.4%,11.7µM*,?
CCN1C(=O)C2(c3ccccc31)c1c(oc3ccc(C)cc3c1=O)C(=O)N2CCCOC(C)C (centres undefined),.,0.4%,.,.,.
Cc1ccc(CNc2nc3c(S(=O)(=O)c4ccccc4)nnn3c3ccsc23)cc1,.,-0.1%,.,.,.
Oc1c(C(Nc2ccccn2)c2ccccc2F)ccc2cccnc12 (centres undefined),.,2µM*,.,.,.
COc1ccc2c(/C=N/NS(=O)(=O)c3ccc(C)cc3)c[nH]c2c1,-2.2%,14.1µM*,6.1%,0.0%,-17.9%
COc1ccc(CNC(=O)c2[nH]c(C(F)(F)F)nc2-c2ccccc2)cc1OC,.,.,.,.,-0.5%
Cc1cc(C)c2nc(NC(=O)c3ccc(S(=O)(=O)N4CCC(C)CC4)cc3)sc2c1,.,2.8%,.,.,.
CCCOc1ccc(C(=O)CCN2CCCCC2)cc1,-42.8%,0.316µM*,.,13.1%,-4.1%
Cc1cccc(NC(=O)c2nc[nH]c2C(=O)Nc2ccccc2F)c1,.,.,.,.,110.4%
O=C(COc1ccc(F)cc1Cl)Nc1cccc(S(=O)(=O)N2CCCCCC2)c1,.,-7.4%,13.1µM*,?,2.6%
Cc1cc(C)c2nc(N(CCCN(C)C)C(=O)c3ccc4c(c3)OCCO4)sc2c1,.,-3.7%,7.38µM*,10.4µM*,?
Cc1sc2ncnc(NCc3cccs3)c2c1C,-47.7%,7.5%,2.7%,1.2%,13.4%
